# GAA glycogen: alters human alpha-glucosidase cleavage of glycogen; actives 0.38% (n = 300,000); P10253; recombinant GAA, glycogen substrate, Amplex Red glucose oxidase fluorescence; AID 2100; Potency, µM (titrated, usually from 76.4 µM), without a hit: at the top dose activity change, negative = inhibition, actives largely listed as inhibitors;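 further: potency means the concentration at half of the fitted maximal effect; 0% = full enzyme reaction and -100% = no-enzyme basal signal; the screen sought inhibitors and activators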
#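 Recombinant enzyme (4 nM final) with compounds titrated up to 77 uM and bovine liver glycogen (30 ug) in citrate pH 5.0, 0.01% Tween-20, 37 C 40 min. Released glucose detected by Amplex Red/glucose oxidase (Ex 573/Em 610); AC50 from Hill fits.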
# GAA inh: alpha-glucosidase (human) inhibition; P10253; purified human GAA, 4-MU-alpha-glucoside fluorescence; Potency, µM (highest dose often 76.9 µM), without a hit: at the highest dose activity change, negative = inhibition, actives largely listed as inhibitors; actives 0.005% (n = 200,000);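 further: potency means the concentration at half of the fitted maximal effect; plate controls were uninhibited enzyme wells for no effect and no-enzyme background for full effect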
#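 Fluorescence at Ex 365/Em 440 nm from 4-methylumbelliferone reported enzyme activity after 20 min at room temperature. Reactions used 4 nM enzyme and 400 uM substrate at pH 5.0; curves fitted with the Hill equation.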
# aGlu spleen mod: inhibitors or activators of human alpha-glucosidase in spleen homogenate | P10253 | human spleen homogenate, 4-MU-alpha-glucoside fluorescence | Potency, µM (series often up to 79.9 µM), for the others: top-dose activity change, negative = inhibition, hits mostly inhibitors | actives 0.006% (n = 240,000);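 further: potency means the concentration at half of the fitted maximal effect; 0% = enzyme with vehicle and -100% = no enzyme basal signal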
#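 Enzyme source: human spleen homogenate, 1 ug/well. Buffer 50 mM citric acid/K phosphate pH 5.0, 0.01% Tween-20. 4-MU-alpha-glucoside 1 mM; 37 C x 40 min; NaOH/glycine stop; fluorescence.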
# aGal spleen mod: inhibits or activates alpha-galactosidase in human spleen homogenate | human spleen homogenate, 4MU-alpha-Gal fluorescence, 40 min | Potency, µM (top dose mostly 80 µM), for inactives: at the highest dose activity change, negative = inhibition, usual class: inhibitors | actives 0.008% (n = 240,000);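 further: potency means the concentration at half of the fitted maximal effect; 0% = enzyme with vehicle and -100% = no enzyme basal signal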
#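 Inhibition or activation of alpha-galactosidase in human spleen homogenate is scored by 4-MU fluorescence after 40 min at 37C, pH 5.0, with 1 mM substrate. AC50s come from concentration-response fitted to the Hill equation.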
# GLA inh pH 4.5: alpha-galactosidase A (human) inhibition, pH 4.5; P06280; activity change, negative = inhibition, % at 105 µM; 230,000 tested, under 10 active; purified enzyme, 4-MU-alpha-Gal fluorescence, pH 4.5;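 further: 0% = full activity with enzyme and -100% = basal without enzyme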
# Target sequence (P06280 whole entry, looked up): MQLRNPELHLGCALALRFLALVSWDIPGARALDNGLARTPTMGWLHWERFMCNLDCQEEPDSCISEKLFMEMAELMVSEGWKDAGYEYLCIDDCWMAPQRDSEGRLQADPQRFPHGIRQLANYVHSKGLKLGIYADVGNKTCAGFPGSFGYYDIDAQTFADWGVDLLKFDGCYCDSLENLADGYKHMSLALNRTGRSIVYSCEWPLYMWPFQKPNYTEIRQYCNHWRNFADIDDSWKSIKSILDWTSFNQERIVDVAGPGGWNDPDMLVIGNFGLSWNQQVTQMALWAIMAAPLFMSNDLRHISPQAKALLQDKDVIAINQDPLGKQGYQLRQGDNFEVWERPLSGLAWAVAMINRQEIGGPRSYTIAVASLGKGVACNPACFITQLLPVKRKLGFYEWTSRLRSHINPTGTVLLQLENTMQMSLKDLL
# N370S GC mod: N370S glucocerebrosidase modulation, Gaucher chaperone candidate; P04062; N370S GC spleen homogenate, 4MU-glucoside fluorescence; Potency, µM (highest dose often 59.4 µM), inactives show at the top dose activity change, negative = inhibition, hits mostly inhibitors; actives 0.092% (n = 330,000); AID 2101;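 further: potency means the concentration at half of the fitted maximal effect; 0% = full enzyme activity and -100% = no enzyme basal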
# The depositor's hits bear a star; ? = inconclusive; . = no result shown; ! = not confirmed by another sample; [ ] = dose if it differs, or a comment. Rows were chosen to be rich in hits. Some 0.43% of all compounds tested hit in one or more screens of this group. The call rests on the fitted dose curve; in most records, active means well fitted curve in the direction sought with a large enough effect; inconclusive means small, poorly fitted or top-dose-only effect, or another doubt; inactive means no such curve, though single readings can be large; an effect the other way counts as inactive or inconclusive.
SMILES,GAA glycogen,GAA inh,aGlu spleen mod,aGal spleen mod,GLA inh pH 4.5,N370S GC mod
CC(C)(C)c1ccc(CN(Cc2ccco2)c2cnc(S(C)(=O)=O)nc2C(=O)Nc2ccc(F)cc2)cc1,-12.0%[76.3 µM],.,.,.,.,.
O=c1c(CCc2ccccc2)nc2cnc(N3CCNCC3)nc2n1C1CC1,.,.,-5.5%,-3.7%,.,-5.3%
Cc1ccnc(Nc2nc(-c3ccc(O)c(O)c3)cs2)c1,6.31µM*,.,.,.,.,1.3%
c1coc(-c2ccc3ncnc(NCc4cccs4)c3c2)c1,.,.,.,.,.,2.6%
NC(=NCc1ccccc1)NC(=O)c1nc(Cl)c(N)nc1N,.,.,8.91µM*!,?,9.6,?
CC(=O)Nc1ccc(S(=O)(=O)N2CCc3nc(COc4ccccc4)c4c(c3C2)CO[C@@H](C)C4)cc1,.,.,2.3%[17.4 µM],0.8%[17.5 µM],3.4,-13.0%[12.8 µM]
CCN(CC)c1ccc(/C=N/Nc2cccc(C)c2)c(O)c1,-26.8%,1.3%,-8.8%,-3.1%,2.1,-1.9%
CCOC(=O)CNc1c(-c2ccc(Cl)cc2)nc2cnccn12,39.8µM*,?,0.7%,2.6%,3.0,2.0%
CCOC(=O)c1cc2oc(C(c3nnnn3C3CCCCC3)N3CCOCC3)cc2[nH]1 (configuration not stated),-2.2%,-4.3%,-15.8%,-10.5%,-7.7,12.6µM*
CC(Nc1nc(-c2ccccc2)nc2ccccc12)c1ccccc1 (configuration not stated),-12.4%,-1.3%,-1.2%,-1.1%,4.9,5.01µM*
CC#CCN1c2ccccc2[C@]23C[C@@H](C(=O)OC)N(S(=O)(=O)CCCC)C2=NC(C(=O)OC)=C(C(=O)OC)[C@H]13,.,.,6.4%[17.4 µM],11.4%[17.5 µM],-4.3,8.4%[12.8 µM]
Cc1cc(C)cc(N(CC(=O)Nc2ccc(C(F)(F)F)cc2)S(=O)(=O)c2c(C)[nH]c(=O)[nH]c2=O)c1,-26.0%[76.3 µM],.,.,.,.,2.24µM*
CC(C)NC(=O)C1=NN(c2ccccc2)C(=O)CC1,5.0%,.,.,.,.,-3.7%
COc1ccc(NC(=S)NNC(=S)Nc2cccc(C(F)(F)F)c2)cc1,4.47µM*,-5.7%,4.2%,-4.8%,-12.1,-19.2%
C=CC[n+]1c(-c2ccccc2)csc1NC(C)(C)C,6.5%,-3.2%,-8.7%,-6.5%,-8.1,-1.5%
COc1cc(/C=C2/NC(=O)N(Cc3ccccc3F)C2=O)cc(OC)c1O,?,?,-14.4%,?,?,-17.0%
O=c1ccc2cc(O)c(O)cc2o1,6.31µM*,?,5.2%,?,?,?
O=C(c1ccco1)N1CCC2(CCCN(C(c3ccccc3)c3ccccc3)C2)CC1,.,.,-16.8%,-9.7%,.,10.1%
CCOc1cc(-c2nc3ccccn3c2NCC2CCCO2)ccc1O (configuration not stated),24.9µM*,2.0%,-19.4%,-9.0%,2.2,3.2%
CCCCc1c(C)c(C#N)c2nc3ccccc3n2c1Nc1c(C)n(C)n(-c2ccccc2)c1=O,?,5.2%,-2.5%,7.4%,4.0,10.4%
O=C(CN1CCN(c2ccc(O)cc2)CC1)N1CCc2ccccc21,5.01µM*,.,.,.,.,-10.2%
Oc1ccc(-c2nc3ccccn3c2NCc2ccco2)cc1,14µM*,1.8%,2.5%,2.7%,-1.8,?
O=C(/C=C/c1ccc(/C=C/C(=O)Nc2ccc(C3=NCCN3)cc2)cc1)Nc1ccc(C2=NCCN2)cc1,.,.,-9.2%,8.5%,.,-5.6%
CCOc1ccc(N(CC(=O)NCc2ccccc2Cl)S(=O)(=O)c2c(C)[nH]c(=O)[nH]c2=O)cc1,-8.2%[76.3 µM],.,.,.,.,3.98µM*
Cc1ccc(-c2nc3ccccn3c2Nc2ccccc2)o1,7.94µM*,6.5%,8.6%,29.5%,4.6,5.2%
SMILES,GAA glycogen,GAA inh,aGlu spleen mod,aGal spleen mod,GLA inh pH 4.5,N370S GC mod
c1ccc(CNc2nc(-c3cccs3)nc3ccccc23)nc1,3.8%,3.6%,-2.9%,-14.3%,-5.2,-29.0%
COc1ccc(OC)c(Cc2nnc(CCC(=O)NC(C3CC3)C3CC3)o2)c1,11.5%,0.7%,-1.9%,-7.8%,2.3,-2.0%
Cc1ccc(-c2nnc(Nc3ccc(O)cc3)c3ccccc23)cc1S(=O)(=O)N1CCN(C)CC1,15.8µM*,.,.,.,.,.
COc1ccc(-c2cnc(N)nc2-c2ccc(OCc3ccccc3)cc2O)cc1,-5.5%,-4.6%,-1.7%,1.3%,-16.7,-3.0%
C[C@H](CCC(=O)NCC(=O)O)C1CC[C@H]2[C@H]3C(C[C@H](O)[C@]12C)[C@@]1(C)CC[C@@H](O)C[C@H]1C[C@H]3O (some centres not stated),.,.,12.9%,1.9%,.,-0.2%
O=C(O)c1ccc(Nc2nc(-c3ccc([N+](=O)[O-])cc3)nc3ccccc23)cc1,-8.6%,.,.,.,.,-5.9%
CCOC(=O)CNc1c(-c2ccc(F)cc2)nc2cnccn12,12.5µM*,8.3%,-9.7%,10.9%,12.3,8.2%
O=c1c(-c2ccc(O)cc2)coc2cc(O)cc(O)c12,-2.6%,.,-7.2%,6.9%,-7.8,15.8µM*!
CC(N)(C(=O)O)c1cccc(CC(=O)O)c1 (configuration not stated),.,.,4.6%,-6.1%,.,7.6%
CCOc1ccc(N(CC)S(=O)(=O)c2c(C)[nH]c(=O)[nH]c2=O)cc1,-2.4%,.,.,.,.,-6.0%
FC(F)(F)c1cccc(NC(=S)NNC(=S)Nc2cccc(C(F)(F)F)c2)c1,8.91µM*,-10.3%,2.0%,1.1%,-22.3,-14.2%
COc1cccc(C(=O)/C=C/Nc2cc(C)ccc2O)c1,28.2µM*,-4.8%,-17.1%,1.9%,-14.5,0.3%
Cn1c(=O)c2c(nc(N/N=C/c3cccs3)n2C)n(C)c1=O,?,-10.0%,-7.7%,-7.7%,-2.9,-3.3%
COc1ccc(-c2nc3cccc(C)n3c2NCC2CCCO2)cc1O (configuration not stated),-6.2%,11.5%,-1.4%,-9.0%,5.2,6.6%
O=[N+]([O-])c1ccc(N/N=C/c2ccc[nH]2)cc1,7.94µM*,0.9%,-11.5%,1.8%,-6.0,.
O=C(CC(c1ccccc1)c1cc(Br)ccc1O)NCCCN1CCOCC1 (configuration not stated),-5.9%[76.3 µM],.,.,.,.,-1.8%
O=C1c2ccccc2C(=O)N1CCc1c[nH]c2ccc(O)cc12,3.14µM*,?,1.3%,0.7%,3.8,4.8%
CSc1nnc(SC)nn1,.,.,1.9%,8.3%,-3.1,-4.4%
